Assay results taken from PubChem BioAssay (NCI).
The panel holds about 83,000 compounds, 20% with a hit somewhere; the sample as a whole holds those more often.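 Note: values are percent growth. 100 is the growth of untreated cells, values between 100 and 0 indicate rising inhibition; between -100 and 0 indicates cell death.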 A number with no mark means an inactive call. The source made the active and inactive calls. The calls were made as follows: active = growth percent below 10; inactive = the rest. Where a SMILES comes first, the peptide text is derived from it. [ ]: non-standard residue; d: D form. ξ: configuration not given here. ξD = NC(CC(=O)O)C(=O)O

Key:
Test in all cases: NCI-60 one-dose screen, 48 h (100 = growth as untreated, 0 = no growth, -100 = all killed)
Conditions in all cases: 10 µM unless noted
NCI-H23 lung = tested on: NCI-H23 lung
NCI-H226 lung = tested on: NCI-H226 lung
NCI-H322M lung = tested on: NCI-H322M lung
HOP-62 NSCLC = tested on: HOP-62 NSCLC
NCI-H460 lung = tested on: NCI-H460 lung
HOP-92 NSCLC = tested on: HOP-92 NSCLC
NCI-H522 lung = tested on: NCI-H522 lung
A549/ATCC NSCLC = tested on: A549/ATCC NSCLC
786-0 renal = tested on: 786-0 renal
COLO 205 colon = tested on: COLO 205 colon
DU-145 prostate = tested on: DU-145 prostate
K-562 leukemia = tested on: K-562 leukemia
MALME-3M melanoma = tested on: MALME-3M melanoma
MDA-MB-231 breast = tested on: MDA-MB-231 breast
SF-268 CNS = tested on: SF-268 CNS
SF-295 CNS = tested on: SF-295 CNS
SF-539 CNS = tested on: SF-539 CNS
UACC-257 melanoma = tested on: UACC-257 melanoma
M14 melanoma = tested on: M14 melanoma
RXF 393 renal = tested on: RXF 393 renal

| SMILES | growth (NCI-H23 lung) | growth (NCI-H226 lung) | growth (NCI-H322M lung) [%] | growth (HOP-62 NSCLC) [%] | growth (NCI-H460 lung) [%] | growth (HOP-92 NSCLC) | growth (NCI-H522 lung) | growth (A549/ATCC NSCLC) [%] | growth (786-0 renal) | growth (COLO 205 colon) | growth (DU-145 prostate) | growth (K-562 leukemia) | growth (MALME-3M melanoma) | growth (MDA-MB-231 breast) [%] | growth (SF-268 CNS) [%] | growth (SF-295 CNS) | growth (SF-539 CNS) | growth (UACC-257 melanoma) | growth (M14 melanoma) | growth (RXF 393 renal) [%] |
| --- | --- | --- | --- | --- | --- | --- | --- | --- | --- | --- | --- | --- | --- | --- | --- | --- | --- | --- | --- | --- |
| CCCCCCC1N=C(N)N=C(N)N1c1cccc(Cl)c1 (configuration not stated) | 6.77% (active) | 67.7% | 43 | 34.6 | 18.4 | 15% | 80.2% | 35.4 | 21.8% | 54.4% | 34.3% | 20.1% | 40.9% | 68 | 19.6 | 13.8% | 5.72% (active) | 63.9% | 31.7% |  |
| CC1C(c2ccccc2)OCCN1C(=S)Nc1ccc(S(=O)(=O)N2CCCCC2)cc1 (configuration not stated) | 98.6% | 91.6% | 108 | 109 | 104 | 78.2% | -34.1% (active) | 102 | 109% | 108% | 104% | 109% | 96.5% | 86 | 109 | 99.2% |  | 91.5% | 94.5% | 95.5 |
| Cc1nn(CCO)c(C)c1N=[N+]([O-])c1c(C)nn(CCO)c1C | 87% | -28.5% (active) | 98.5 | 88.1 | 76.3 | -47.7% (active) | -78% (active) | 50.5 | -82.3% (active) | -85.6% (active) | -9.05% (active) | -31.8% (active) | -59.9% (active) | 98.6 | 81.3 | 100% | 89.1% | -56.2% (active) | -61.6% (active) |  |
| N=C(N)Sc1cccc[n+]1[O-] | 55.6% | 78.7% | 68.9 | 79 | 21.8 | 104% | 37% | 54.5 | 76.7% | 39.8% | 35.5% | 33.2% | 22.2% | 59.6 | 62.6 | 68.7% |  | 58% | 18.4% | 22.2 |
| O=[N+]([O-])C=C(c1ccccc1)c1ccccc1 | 81.9% | 88.6% | 88 | 73.7 | 88.4 | 63.9% | 72.7% | 79.5 | 89.2% | 114% | 87.7% | 29.4% | 80.2% |  | 85.7 | 89.3% | 88.2% | 84% | 79.4% | 78.5 |
| NCC(=O)NC(CC(=O)O)C(=O)O (configuration not stated) (H-Gly-[ξD]-OH) | 108% | 100% | 104 | 101 | 110 | 100% | 87.1% | 103 | 100% | 119% | 105% | 106% | 98.1% |  | 107 | 101% | 99.3% | 96.5% | 104% | 109 |
| Nc1ccc(-c2ccc(N)c(S(=O)(=O)O)c2)cc1S(=O)(=O)O | 112% | 119% | 116 | 101 | 117 | 74.4% | 125% | 117 | 106% | 114% | 109% | 118% | 107% | 110 | 103 | 115% | 106% | 134% | 104% |  |
| COc1cc(OC)c(/C=C/c2c3ccccc3cc[n+]2C)c(OC)c1 | 17.3% | 33.3% | 32.9 | 35.3 | 10.8 | 36.6% | -19.3% (active) | 14.7 | 62.8% | -35.3% (active) | 36.5% | 5.35% (active) | 33.3% | 42.4 | 26.3 | -32.3% (active) | 31.9% | -16.7% (active) | 41.7% |  |
